# Experimental data as given in PubChem BioAssay (NCI).
# About 79,000 compounds went through this panel and 15% of them were active in at least one assay; those are over-represented in the sample as a whole. Unmarked numbers belong to inactive results. Active and inactive are the calls of the source. No stated cut-off is given here; in the data, active means growth inhibition above about 70%; inactive means the rest.
# How the values were obtained:
# [1] = NCI Yeast Anticancer Drug Screen. Data for the rad52 strain (AID 147);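 further: 0% = growth of vehicle-treated control cultures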; conditions: S. cerevisiae rad52 mutant growth inhibition, stronger effect = higher value
# Method in brief: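 Vehicle-treated cultures served as the reference for growth inhibition of compound-exposed yeast bearing a DNA repair mutation.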
# [2] = NCI Yeast Anticancer Drug Screen. Data for the wt1 strain (AID 149);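 further: 0% = growth of vehicle-treated wt1 cultures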; conditions: S. cerevisiae wt1 strain (SPY 50644) growth inhibition, stronger effect = higher value
# Method in brief: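 wt1 yeast, compound-treated; % growth inhibition vs vehicle control.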
# [3] = NCI Yeast Anticancer Drug Screen. Data for the rad50EPP+ strain (AID 151);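 further: 0% = growth of vehicle-treated control cultures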; conditions: S. cerevisiae rad50 mutant strain, stronger effect = higher value
# Method in brief: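 In this screen, rad50EPP+ yeast were exposed to compounds. Growth inhibition was scored against vehicle-treated controls.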
# [4] = NCI Yeast Anticancer Drug Screen. Data for the rad50 strain (AID 155);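 further: 0% = growth of vehicle-only cultures of the same strain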; conditions: S. cerevisiae rad50 strain growth inhibition, stronger effect = higher value
# Method in brief: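 Genetically altered yeast (DNA repair pathway); compound treatment; growth inhibition vs vehicle ctrl.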
# [5] = NCI Yeast Anticancer Drug Screen. Data for the mec2-1 strain (AID 157); conditions: S. cerevisiae mec2-1 strain, stronger effect = higher value
# Method in brief: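 Vehicle-treated cultures served as reference for growth inhibition of compound-exposed mec2-1 yeast.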
# [6] = NCI Yeast Anticancer Drug Screen. Data for the rad14 strain (AID 159);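 further: 0% = growth of vehicle-treated control cultures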; conditions: S. cerevisiae rad14 strain growth inhibition, stronger effect = higher value
# Method in brief: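 Test compounds were applied to a repair-deficient yeast strain. Its growth was then compared with that of cultures given vehicle alone, and inhibition was expressed relative to those controls.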
# [7] = NCI Yeast Anticancer Drug Screen. Data for the CLN2oe strain (AID 163);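 further: 0% = growth of vehicle-only control cultures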; conditions: S. cerevisiae CLN2oe strain, stronger effect = higher value
# Method in brief: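 Inhibition relative to vehicle-treated yeast is reported. Cells: strain with genetic alteration in cell-cycle control, grown with compound.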
# [8] = NCI Yeast Anticancer Drug Screen. Data for the bub3 strain (AID 167); conditions: S. cerevisiae bub3 mutant strain, stronger effect = higher value
# Method in brief: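 Yeast carrying a defined mutation is treated with each compound, and growth is compared with that of vehicle-exposed cells to give inhibition.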
# [9] = NCI Yeast Anticancer Drug Screen. Data for the wt2 strain (AID 169);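 further: 0% = growth of vehicle-treated yeast cultures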; conditions: S. cerevisiae wt2 strain growth inhibition, stronger effect = higher value
# Method in brief: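 Inhibition of yeast growth was determined after compound treatment, normalised to controls receiving only vehicle.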
# [10] = NCI Yeast Anticancer Drug Screen. Data for the mlh1 strain (AID 171);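 further: 0% = growth of vehicle-treated control cultures of the same strain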; conditions: S. cerevisiae mlh1 strain growth inhibition, stronger effect = higher value
# Method in brief: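 Vehicle-normalised growth inhibition of a repair- or checkpoint-altered yeast strain following compound treatment.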
# [11] = NCI Yeast Anticancer Drug Screen. Data for the sgs1 strain (AID 173);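 further: 0% = growth of vehicle-only control cultures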; conditions: S. cerevisiae sgs1 mutant, stronger effect = higher value
# Method in brief: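 Screen format: yeast with repair or checkpoint alterations, compound exposure, growth read relative to vehicle.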
# [12] = NCI Yeast Anticancer Drug Screen. Data for the mlh1 rad18 strain (AID 175); conditions: S. cerevisiae mlh1 rad18 strain growth inhibition, stronger effect = higher value
# Method in brief: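 Vehicle-treated cultures served as the reference for growth inhibition in a yeast strain carrying DNA damage repair alterations exposed to each compound.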
# [13] = NCI Yeast Anticancer Drug Screen. Data for the rad18 strain (AID 177); conditions: S. cerevisiae rad18 mutant growth inhibition, stronger effect = higher value
# Method in brief: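 Test articles were incubated with altered yeast defective in DNA damage repair. Results are given as inhibition of growth versus vehicle.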
# [14] = NCI Yeast Anticancer Drug Screen. Data for the sgs1 mgt1 strain (AID 161);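 further: 0% = growth of cultures given vehicle only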; conditions: S. cerevisiae sgs1 mgt1 strain, stronger effect = higher value
# Method in brief: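 Test agents were incubated with a DNA-repair-mutant yeast strain. Growth was then read and compared against vehicle-treated controls.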
# [15] = NCI Yeast Anticancer Drug Screen. Data for the cln2 rad14 strain (AID 165);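 further: 0% = growth equal to vehicle treated cultures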; conditions: S. cerevisiae cln2 rad14 strain, stronger effect = higher value
# Method in brief: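 Each compound was tested on cln2 rad14 yeast. Inhibition of growth was calculated against vehicle-exposed controls.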
# [16] = at 5.0 µM (retest, dose inferred, filed as 0.5)
# [17] = at 50.0 µM (retest, dose inferred, filed as 5.0)
compound,measurement,setting,value
O=C1C=CC(=O)N1c1ccc2c(c1)OCO2,growth inhibition,[1]; at 1.2 µM,11%
same,growth inhibition,[1]; at 3.7 µM,94% (active)
same,growth inhibition,[1]; at 11.0 µM,100% (active)
same,growth inhibition,[1]; at 33.0 µM,100% (active)
same,growth inhibition,[1]; at 100.0 µM,100% (active)
same,growth inhibition,[2]; at 1.2 µM,9%
same,growth inhibition,[2]; at 3.7 µM,96% (active)
same,growth inhibition,[2]; at 11.0 µM,100% (active)
same,growth inhibition,[2]; at 33.0 µM,100% (active)
same,growth inhibition,[2]; at 100.0 µM,100% (active)
same,growth inhibition,[3]; at 1.2 µM,9%
same,growth inhibition,[3]; at 3.7 µM,80% (active)
same,growth inhibition,[3]; at 11.0 µM,99% (active)
same,growth inhibition,[3]; at 33.0 µM,99% (active)
same,growth inhibition,[3]; at 100.0 µM,99% (active)
same,growth inhibition,[4]; at 1.2 µM,12%
same,growth inhibition,[4]; at 3.7 µM,86% (active)
same,growth inhibition,[4]; [16],84% (active)
same,growth inhibition,[4]; at 11.0 µM,99% (active)
same,growth inhibition,[4]; at 33.0 µM,99% (active)
same,growth inhibition,[4]; [17],97% (active)
same,growth inhibition,[4]; at 50.0 µM,99% (active)
same,growth inhibition,[4]; at 100.0 µM,99% (active)
same,growth inhibition,[5]; at 1.2 µM,-3%
same,growth inhibition,[5]; at 3.7 µM,76% (active)
same,growth inhibition,[5]; [16],12%
same,growth inhibition,[5]; at 11.0 µM,100% (active)
same,growth inhibition,[5]; at 33.0 µM,100% (active)
same,growth inhibition,[5]; [17],99% (active)
same,growth inhibition,[5]; at 50.0 µM,98.5% (active)
same,growth inhibition,[5]; at 100.0 µM,99% (active)
same,growth inhibition,[6]; at 1.2 µM,21%
same,growth inhibition,[6]; at 3.7 µM,99% (active)
same,growth inhibition,[6]; at 11.0 µM,100% (active)
same,growth inhibition,[6]; at 33.0 µM,100% (active)
same,growth inhibition,[6]; at 100.0 µM,100% (active)
same,growth inhibition,[7]; at 1.2 µM,-9%
same,growth inhibition,[7]; at 3.7 µM,40%
same,growth inhibition,[7]; at 11.0 µM,100% (active)
same,growth inhibition,[7]; at 33.0 µM,100% (active)
same,growth inhibition,[7]; at 100.0 µM,99% (active)
same,growth inhibition,[8]; at 1.2 µM,2%
same,growth inhibition,[8]; at 3.7 µM,90% (active)
same,growth inhibition,[8]; [16],25%
same,growth inhibition,[8]; at 11.0 µM,100% (active)
same,growth inhibition,[8]; at 33.0 µM,99% (active)
same,growth inhibition,[8]; [17],98% (active)
same,growth inhibition,[8]; at 50.0 µM,99.2% (active)
same,growth inhibition,[8]; at 100.0 µM,99% (active)
same,growth inhibition,[9]; at 1.2 µM,17%
same,growth inhibition,[9]; at 3.7 µM,99% (active)
same,growth inhibition,[9]; at 11.0 µM,100% (active)
same,growth inhibition,[9]; at 33.0 µM,100% (active)
same,growth inhibition,[9]; at 100.0 µM,100% (active)
same,growth inhibition,[10]; at 1.2 µM,-11%
same,growth inhibition,[10]; at 3.7 µM,58%
same,growth inhibition,[10]; at 11.0 µM,100% (active)
same,growth inhibition,[10]; at 33.0 µM,100% (active)
same,growth inhibition,[10]; at 100.0 µM,99% (active)
same,growth inhibition,[11]; at 1.2 µM,15%
same,growth inhibition,[11]; at 3.7 µM,85% (active)
same,growth inhibition,[11]; at 11.0 µM,100% (active)
same,growth inhibition,[11]; at 33.0 µM,100% (active)
same,growth inhibition,[11]; at 100.0 µM,100% (active)
same,growth inhibition,[12]; [16],-39%
same,growth inhibition,[12]; [17],97% (active)
same,growth inhibition,[12]; at 50.0 µM,99.2% (active)
same,growth inhibition,[13]; at 1.2 µM,-6%
same,growth inhibition,[13]; at 3.7 µM,58%
same,growth inhibition,[13]; at 11.0 µM,100% (active)
same,growth inhibition,[13]; at 33.0 µM,100% (active)
same,growth inhibition,[13]; at 100.0 µM,99% (active)
O=C(/C=C\c1ccc([N+](=O)[O-])o1)Nc1ccc(Cl)cc1,growth inhibition,[1]; at 1.2 µM,69%
same,growth inhibition,[1]; at 3.7 µM,96% (active)
same,growth inhibition,[1]; at 11.0 µM,98% (active)
same,growth inhibition,[1]; at 33.0 µM,98% (active)
same,growth inhibition,[1]; at 100.0 µM,97% (active)
same,growth inhibition,[2]; at 1.2 µM,6%
same,growth inhibition,[2]; at 3.7 µM,50%
same,growth inhibition,[2]; at 11.0 µM,97% (active)
same,growth inhibition,[2]; at 33.0 µM,98% (active)
same,growth inhibition,[2]; at 100.0 µM,98% (active)
same,growth inhibition,[3]; at 1.2 µM,52%
same,growth inhibition,[3]; at 3.7 µM,69%
same,growth inhibition,[3]; at 11.0 µM,83% (active)
same,growth inhibition,[3]; at 33.0 µM,91% (active)
same,growth inhibition,[3]; at 100.0 µM,84% (active)
same,growth inhibition,[4]; at 1.2 µM,38%
same,growth inhibition,[4]; at 3.7 µM,82% (active)
same,growth inhibition,[4]; [16],24%
same,growth inhibition,[4]; at 11.0 µM,97% (active)
same,growth inhibition,[4]; at 33.0 µM,97% (active)
same,growth inhibition,[4]; [17],54%
same,growth inhibition,[4]; at 50.0 µM,90.1% (active)
same,growth inhibition,[4]; at 100.0 µM,96% (active)
same,growth inhibition,[5]; at 1.2 µM,4%
same,growth inhibition,[5]; at 3.7 µM,19%
same,growth inhibition,[5]; [16],23%
same,growth inhibition,[5]; at 11.0 µM,63%
same,growth inhibition,[5]; at 33.0 µM,91% (active)
same,growth inhibition,[5]; [17],55%
same,growth inhibition,[5]; at 50.0 µM,27.5%
same,growth inhibition,[5]; at 100.0 µM,95% (active)
same,growth inhibition,[14]; [16],63%
same,growth inhibition,[14]; [17],84% (active)
same,growth inhibition,[14]; at 50.0 µM,90% (active)
same,growth inhibition,[7]; at 1.2 µM,-4%
same,growth inhibition,[7]; at 3.7 µM,30%
same,growth inhibition,[7]; at 11.0 µM,73% (active)
same,growth inhibition,[7]; at 33.0 µM,76% (active)
same,growth inhibition,[7]; at 100.0 µM,61%
same,growth inhibition,[15]; [16],14%
same,growth inhibition,[15]; [17],31%
same,growth inhibition,[15]; at 50.0 µM,35.1%
same,growth inhibition,[8]; at 1.2 µM,0%
same,growth inhibition,[8]; at 3.7 µM,24%
same,growth inhibition,[8]; [16],6%
same,growth inhibition,[8]; at 11.0 µM,82% (active)
same,growth inhibition,[8]; at 33.0 µM,78% (active)
same,growth inhibition,[8]; [17],42%
same,growth inhibition,[8]; at 50.0 µM,10.4%
same,growth inhibition,[8]; at 100.0 µM,96% (active)
same,growth inhibition,[9]; at 1.2 µM,28%
same,growth inhibition,[9]; at 3.7 µM,87% (active)
same,growth inhibition,[9]; at 11.0 µM,99% (active)
same,growth inhibition,[9]; at 33.0 µM,99% (active)
same,growth inhibition,[9]; at 100.0 µM,98% (active)
same,growth inhibition,[10]; at 1.2 µM,1%
same,growth inhibition,[10]; at 3.7 µM,46%
same,growth inhibition,[10]; at 11.0 µM,94% (active)
same,growth inhibition,[10]; at 33.0 µM,93% (active)
same,growth inhibition,[10]; at 100.0 µM,97% (active)
same,growth inhibition,[11]; at 1.2 µM,81% (active)
same,growth inhibition,[11]; at 3.7 µM,94% (active)
same,growth inhibition,[11]; at 11.0 µM,98% (active)
same,growth inhibition,[11]; at 33.0 µM,98% (active)
same,growth inhibition,[11]; at 100.0 µM,95% (active)
same,growth inhibition,[12]; [16],88% (active)
same,growth inhibition,[12]; [17],86% (active)
same,growth inhibition,[12]; at 50.0 µM,92.8% (active)
same,growth inhibition,[13]; at 1.2 µM,95% (active)
same,growth inhibition,[13]; at 3.7 µM,97% (active)
same,growth inhibition,[13]; at 11.0 µM,97% (active)
same,growth inhibition,[13]; at 33.0 µM,97% (active)
same,growth inhibition,[13]; at 100.0 µM,93% (active)
